# According to PubChem BioAssay (NCATS):
# Inconclusive results are not listed. Where a call stands in place of a potency, no number is given. The source made the active and inactive calls. The call rests on the fitted dose curve; in most records, active means well fitted curve in the direction sought with a large enough effect; inconclusive means small, poorly fitted or top-dose-only effect, or another doubt; inactive means no such curve, though single readings can be large; an effect the other way counts as inactive or inconclusive.
# What was measured:
# [1] = molecular target: Aldehyde dehydrogenase, mitochondrial (Homo sapiens) (UniProt P05091); experiment: qHTS for Inhibitors of the Aldehyde Dehydrogenase Family (ALDH2) Primary screen (AID 2061308); details: ALDH2 enzyme inhibition qHTS, 1536-well; series mostly up to 56 µM; further: nearly all actives have a fitted effect of over 55% in size
# [2] = molecular target: Retinaldehyde dehydrogenase 3 (Homo sapiens) (UniProt P47895); experiment: qHTS for Inhibitors of the Aldehyde Dehydrogenase Family (ALDH1A3) Primary screen (AID 2061315); details: ALDH inhibition qHTS; series mostly up to 56 µM
SMILES,Potency [1],Potency [2]
O=C1Nc2ccccc2/C1=C/c1ccc[nH]1,inactive,inactive
CN[C@@H]1[C@H](O[C@H]2[C@H](O[C@@H]3[C@@H](O)[C@H](O)[C@@H](N=C(N)N)[C@H](O)[C@H]3N=C(N)N)O[C@@H](C)[C@]2(O)CO)O[C@@H](CO)[C@H](O)[C@H]1O,inactive,inactive
NC(=O)C1CCN(c2nccc(Cl)n2)CC1,inactive,inactive
Cc1cc(-c2nnc3n2CCCCC3)c(C)n1-c1ccncc1,inactive,inactive
O=C(Nc1ccc(-c2nc3ccccc3[nH]2)cc1)c1ccc2n[nH]nc2c1,inactive,inactive
COc1cc(OC)c(C(CC(=O)N2CC(C)CC(C)C2)c2ccc3c(c2)OCO3)c(OCC(N)=O)c1 (stereo unspecified),inactive,inactive
O=[S+]([O-])(c1ccc2c(c1)OCCO2)N1CCN([S+](=O)([O-])c2c(O)cc(F)cc2F)CC1,inactive,inactive
C[C@H]1CC[C@@]2(OC1)O[C@H]1CC3C4CC[C@H]5C[C@@H](O)CC[C@]5(C)C4=CC(=O)[C@]3(C)[C@H]1[C@@H]2C (stereo partly specified),inactive,inactive
O=C1NC2=C(C(=O)CCC2)C(c2ccccc2Cl)N1 (stereo unspecified),inactive,inactive
CC(C)Oc1ccc(CCNC(=O)c2cc3sccc3n2Cc2ccccc2)cc1OC(C)C,inactive,inactive
CCOc1ccc(NC(=O)c2ccc(-c3nc4ccccc4[nH]3)cc2)cc1Cl,inactive,inactive
Cc1cc(C)nc(NC(=S)N2CCN(c3ncc(Cl)cc3Cl)CC2)c1,inactive,inactive
COc1cccc(CN2C(=O)c3ccccc3NC2c2ccc(OC)c(COc3c(C)cc(NC(C)=O)cc3C)c2)c1 (stereo unspecified),inactive,inactive
